# Measurements from PubChem BioAssay (NCATS).
# Inconclusive results are not listed. Where a call stands in place of a potency, no number is given. Active and inactive are the calls of the source. Calls follow the shape of the full dose curve; tested in HEK293 reporter line.
# Assay: qHTS for Inhibitors of the Functional Ribonucleoprotein Complex (vRNP) of Lassa (LASV) Arenavirus: Viability assay - alamar blue signal for LASV Primary Screen (AID 1347083); also: nearly all actives have a fitted effect of over 80% in size
# Conditions: cell viability, alamar blue fluorescence (LASV minigenome counter-screen); series mostly up to 57.5 µM
# Potency is read from the fitted curve at half-maximal effect.
row,SMILES,Potency
1,CC(=O)O[C@@]12CO[C@@H]1C[C@H](OC1OCC(O)C(O)C1O)[C@@]1(C)C(=O)[C@H](O)C3=C(C)[C@@H](OC(=O)[C@H](O)[C@@H](NC(=O)c4ccccc4)c4ccccc4)C[C@@](O)([C@@H](OC(=O)c4ccccc4)C12)C3(C)C (some centres not stated),20 µM (active)
2,COc1ccc([C@@H]2CC(=O)c3c(O)cc(O[C@@H]4O[C@H](CO)[C@@H](O)[C@H](O)[C@H]4OC4O[C@@H](C)[C@H](O)[C@@H](O)[C@H]4O)cc3O2)cc1O (some centres not stated),inactive
3,O=c1c(-c2ccc(O)cc2)coc2c(C3OC(CO)C(O)C(O)C3O)c(O)ccc12 (configuration not stated),inactive
4,CC(=O)c1ccc[nH]1,inactive
5,CO[C@H]1O[C@@H]2O[C@@]3(C)CC[C@@H]4[C@@H](C)CC[C@@H]([C@H]1C)[C@@]24OO3,inactive
6,CC(C)c1c(C(=O)Nc2ccccc2)c(-c2ccccc2)c(-c2ccc(F)cc2)n1CC[C@H](O)C[C@@H](O)CC(=O)O,inactive
7,Oc1ccc(C2CCN(c3ccnc4ccccc34)CC2)cc1O,6.85 µM (active)
8,O=C1NC(=O)C(=Cc2ccc3c(c2)OC(F)(F)O3)S1,inactive
9,COC(=O)C1C2CC3c4[nH]c5cc(OC)ccc5c4CCN3CC2CC(O)C1OC (configuration not stated),inactive
10,CON=C(C(=O)N[C@@H]1C(=O)N2C(C(=O)O)=C(CSC(=O)c3ccco3)CS[C@H]12)c1csc(N)n1,inactive
11,CC(=O)O[C@@H]1CC[C@@]2(C)[C@H](C1)[C@H](OC(C)=O)C[C@@H]1[C@@H]2C[C@H]2[C@@H]3CN4C[C@H](C)CC[C@H]4[C@H](C)[C@H]3CC[C@@]12O,inactive
12,O=C(/C=C/c1ccc(O)c(O)c1)c1ccc(O[C@@H]2O[C@H](CO)[C@@H](O)[C@H](O)[C@H]2O)c(O)c1O,inactive
13,O=C(O)C[C@H](O)C[C@H](O)C=Cc1c(C2CC2)nc2ccccc2c1-c1ccc(F)cc1,24.3 µM (active)
14,COC(/C(C)=C/C=C/C(C)=C/c1coc(C)n1)C(C)C1CC(O)C2(C)OC2C=CC(C)C2CC(CC(=O)O2)CC2OC2C(=O)O1 (configuration not stated),inactive
15,CCCCCOC(=O)Nc1nc(=O)n([C@@H]2O[C@H](C)[C@@H](O)C2O)cc1F (some centres not stated),inactive
16,C=CC(C)(C)c1c2occc2c(O)c2ccc(=O)oc12,inactive
17,C[C@H]([C@@H](O)[C@@H](O)[C@@H](C)C(C)(C)C)[C@H]1CC[C@H]2C3CC[C@H]4C[C@H](OS(=O)(=O)O)[C@@H](OS(=O)(=O)O)C[C@]4(C)[C@H]3CC[C@]12C (some centres not stated),inactive
